From PubChem BioAssay (NCI)
Compounds without any hit were thinned out: in the full panel of roughly 83,000, 20% have a hit.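 Cell lines were cultured in 96-well plates, exposed to a single compound concentration, and assessed for percent growth 48 hours later.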 A number with no mark means an inactive call. Active and inactive are the calls of the source. How the source made its calls: active means growth percent below 10; inactive means the rest.

What was measured:
Assay in all cases: NCI-60 one-dose screen, 48 h (100 = growth as untreated, 0 = no growth, -100 = all killed)
Details in all cases: 10 µM unless noted
[1] = system: HCT-15 colon
[2] = system: HT29 colon
[3] = system: SNB-75 CNS
[4] = system: SNB-19 CNS
[5] = system: U251 CNS
[6] = system: PC-3 prostate
[7] = system: SK-MEL-5 melanoma
[8] = system: UACC-62 melanoma
[9] = system: LOX IMVI melanoma
[10] = system: SK-MEL-28 melanoma
[11] = system: EKVX NSCLC
[12] = system: SN12C renal
[13] = system: UO-31 renal
[14] = system: TK-10 renal
[15] = system: ACHN renal
[16] = system: CAKI-1 renal
[17] = system: A498 renal
[18] = system: CCRF-CEM leukemia
[19] = system: MOLT-4 leukemia

Structure (SMILES) | growth [1] | growth [2] | growth [3] | growth [4] | growth [5] | growth [6] | growth [7] | growth [8] | growth [9] | growth [10] | growth [11] | growth [12] | growth [13] | growth [14] | growth [15] | growth [16] | growth [17] | growth [18] | growth [19]
CNC(=O)c1nn(C)c2c1C(C)(C)Cc1cnc(Nc3ccc(N4CCN(C)CC4)cc3)nc1-2 | 3.12% (active) | -16.2% (active) | -20.6% (active) | 12.3% | 8.54% (active) | 7.92% (active) | 7.31% (active) | -9.49% (active) | 5.27% (active) | 16.2% | 5.74% (active) | 11.3% | -8.73% (active) | -12.5% (active) | 9.62% (active) | 7.68% (active) | -61.6% (active) | 10.4% | 2.29% (active)
COc1cc2c(cc1OCCCN1Cc3ccc(OCCCCC(=O)N4CCC(CCN5CCCC5)CC4)cc3C1)N=C(N)C21CCCC1 | 102% | 9.48% (active) | 60.3% | 103% | 79.2% | 79.9% | 55.3% | 106% | 64% | 97.9% | 96.9% | 95.3% | 93.7% | 99.3% | 110% | 93.9% | 78.8% | 61.3% | 44.8%
COC(=O)[C@@H](NC(=O)[C@@H](OC)[C@@H]1Cc2cc3cc(OC4CC(OC5CC(O)C(O)C(C)O5)C(O)C(C)O4)c(C)c(O)c3c(O)c2C(=O)[C@H]1OC1CC(OC2CC(OC3CC(C)(O)C(O)C(C)O3)C(O)C(C)O2)C(O)C(C)O1)C(C)C (stereo partly drawn) | 23.9% | 6.32% (active) | -24.3% (active) | 8.43% (active) | -28.1% (active) | 18.8% | -74.3% (active) | -65.1% (active) | -76.2% (active) | -1.86% (active) | 25.3% | 13.2% | 7.39% (active) | 21.7% | 0.317% (active) | 20% | -83.2% (active) | 7.92% (active) | 1.35% (active)
CCN(CC)CCN1C(=O)c2cccc3c(-c4ccc5c(c4)ncn5C4CCCCC4)ccc(c23)C1=O | 8.61% (active) | 0.739% (active) | 4.41% (active) | 32.6% | 14.7% | 5.21% (active) | -96.6% (active) | 22% | -81.6% (active) | -38.2% (active) | 15.6% | 23.8% | -23.7% (active) | 32.1% | 10% | 19.7% | -11.6% (active) | 11.4% | -9.62% (active)
O=C(Nc1cn[nH]c1-c1nc2ccc(CN3CCOCC3)cc2[nH]1)NC1CC1 | 50.2% | 16.3% | -42.1% (active) | 19.5% | 18.6% | 38.5% | 36.1% | 25.1% | 1.79% (active) | 39.5% | 68.5% | 17% | -22.1% (active) | 44% | 36.1% | 23.2% | -15.5% (active) | 13.9% | -5.45% (active)
C=CC(=O)Nc1cc(Nc2nccc(-c3cn(C)c4ccccc34)n2)c(OC)cc1N(C)CCN(C)C | -63.9% (active) | -61.2% (active) | -6.88% (active) | -7.94% (active) | -72.7% (active) | -52.6% (active) | -96.5% (active) | -68.8% (active) | -84.6% (active) | -87.2% (active) | -46.2% (active) | -59.3% (active) | -83.2% (active) | -17.1% (active) | -95.4% (active) | -86.4% (active) | -58.3% (active) | -17.1% (active) | -52.7% (active)
Cc1cccc(C)c1N1C(c2ccccc2)=NNC12C=CC(=O)c1c(O)cccc12 (stereo not drawn) | 32.8% | 89.4% | 96.7% | 69.7% | 40.9% | 38.8% | -37.2% (active) | 24.5% | 7.95% (active) | 110% | 91.3% | 72.5% | 48.4% | 111% | 88.6% | 101% | 109% | 95.9% | 76.9%
